19 compounds from PubChem BioAssay (NCATS) can be followed below.

The target of test [1] is Rap guanine nucleotide exchange factor 3 (Homo sapiens) (UniProt O95398). Nature of the test: Confirmatory qHTS for antagonist of cAMP-regulated guanine nucleotide exchange factor 3 (EPAC1) (AID 1645880). Further: nearly all actives have a fitted effect of over 55% in size. Further: potency means the concentration at half of the fitted maximal effect. The method, boiled down:
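Nucleotide exchange uses 100 nM EPAC1, 250 nM RAP1B-BODIPY-GDP and 50 uM GDP, with compounds in a concentration-titration series. After 5 min at room temperature, fluorescence (480 nm ex/540 nm em) is read every 5 min for 30 min. Data are normalized to control ATA and DMSO.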

For test [2] the target is unchanged. Nature of the test: Confirmatory qHTS for agonist of cAMP-regulated guanine nucleotide exchange factor 3 (EPAC1) (AID 1645881). Further: nearly all actives have a fitted effect of over 75% in size. Further: potency means the concentration at half of the fitted maximal effect.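 On activation: EPAC1 catalysed release of BODIPY-GDP from Rap1B seen as fluorescence loss; 100% = effect of cAMP agonist control.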
Test [3] addresses Rap guanine nucleotide exchange factor 4 (Homo sapiens) (UniProt Q8WZA2). Nature of the test: Confirmatory qHTS for agonist of cAMP-regulated guanine nucleotide exchange factor 4 (EPAC2) (AID 1645884).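 Further: nucleotide exchange releases bodipy-GDP from Rap1 and this lowers its fluorescence; nearly all actives have a fitted effect of over 65% in size.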 Further: potency means the concentration at half of the fitted maximal effect. On activation: on the % scale 0 is the no-effect control and ±100 the full control effect.
For test [4] the target is unchanged. Put plainly: Confirmatory qHTS for antagonist of cAMP-regulated guanine nucleotide exchange factor 4 (EPAC2) (AID 1645885). Further: nearly all actives have a fitted effect of over 25% in size. Further: potency means the concentration at half of the fitted maximal effect. On activity change, negative = inhibition: on the % scale 0 is the no-effect control and ±100 the full control effect.
Test [5] addresses Rap guanine nucleotide exchange factor 3 (Homo sapiens) (UniProt O95398). Nature of the test: Counterscreen qHTS for antagonist of cAMP-regulated guanine nucleotide exchange factor 3 (EPAC1) (AID 1645888).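 Further: fluorescence loss as bound BODIPY-GDP is released from Rap1B; % of control where 0% means no effect.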 The method, boiled down:
(§1)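 Rap1B–BODIPY-GDP (250 nM) with 50 uM GDP; compounds pin-transferred to 9.74 nM–152 uM final (activator) or from 7.32 nM upwards (inhibitor). Fluorescence Ex/Em 480/540 nm read at 5 and 30 min, then after adding cAMP or buffer, at room temperature.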

The target is the same in test [6]. Nature of the test: Counterscreen qHTS for agonist of cAMP-regulated guanine nucleotide exchange factor 3 (EPAC1) (AID 1645889). Further: nearly all actives have a fitted effect of over 40% in size. Further: potency means the concentration at half of the fitted maximal effect. On activation: % of control where 0% means no effect. In a few lines: as §1

Structures are written as SMILES. Inconclusive results are not listed. Values without a mark were called inactive. The source made the active and inactive calls. The call rests on the fitted dose curve; in most records, active means well fitted curve in the direction sought with a large enough effect; inconclusive means small, poorly fitted or top-dose-only effect, or another doubt; inactive means no such curve, though single readings can be large; an effect the other way counts as inactive or inconclusive.

Chain of Rap guanine nucleotide exchange factor 3 (Homo sapiens) (O95398 whole entry, looked up): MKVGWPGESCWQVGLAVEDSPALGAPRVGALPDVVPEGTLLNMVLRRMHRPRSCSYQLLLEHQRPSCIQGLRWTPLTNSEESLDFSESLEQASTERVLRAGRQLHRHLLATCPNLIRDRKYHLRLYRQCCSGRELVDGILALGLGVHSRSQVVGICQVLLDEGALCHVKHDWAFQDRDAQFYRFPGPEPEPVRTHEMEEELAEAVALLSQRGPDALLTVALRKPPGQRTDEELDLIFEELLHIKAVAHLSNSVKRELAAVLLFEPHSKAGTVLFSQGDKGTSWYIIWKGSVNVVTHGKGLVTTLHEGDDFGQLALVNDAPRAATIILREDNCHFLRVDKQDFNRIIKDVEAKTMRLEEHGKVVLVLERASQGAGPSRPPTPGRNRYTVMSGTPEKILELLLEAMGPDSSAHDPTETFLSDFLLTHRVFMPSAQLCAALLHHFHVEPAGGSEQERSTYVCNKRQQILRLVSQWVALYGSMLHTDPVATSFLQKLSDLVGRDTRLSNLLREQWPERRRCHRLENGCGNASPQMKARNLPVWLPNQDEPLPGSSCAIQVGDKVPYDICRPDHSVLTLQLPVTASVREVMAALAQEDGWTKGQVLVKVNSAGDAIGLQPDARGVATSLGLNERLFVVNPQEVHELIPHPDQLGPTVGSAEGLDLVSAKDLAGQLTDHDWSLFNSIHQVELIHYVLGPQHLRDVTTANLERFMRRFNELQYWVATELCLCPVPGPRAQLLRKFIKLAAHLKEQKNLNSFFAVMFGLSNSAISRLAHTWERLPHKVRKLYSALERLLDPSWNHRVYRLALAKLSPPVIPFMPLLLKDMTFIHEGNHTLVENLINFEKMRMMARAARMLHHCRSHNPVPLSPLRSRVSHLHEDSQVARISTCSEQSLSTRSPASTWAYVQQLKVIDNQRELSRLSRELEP
Chain of Rap guanine nucleotide exchange factor 4 (Homo sapiens) (Q8WZA2 whole entry, looked up): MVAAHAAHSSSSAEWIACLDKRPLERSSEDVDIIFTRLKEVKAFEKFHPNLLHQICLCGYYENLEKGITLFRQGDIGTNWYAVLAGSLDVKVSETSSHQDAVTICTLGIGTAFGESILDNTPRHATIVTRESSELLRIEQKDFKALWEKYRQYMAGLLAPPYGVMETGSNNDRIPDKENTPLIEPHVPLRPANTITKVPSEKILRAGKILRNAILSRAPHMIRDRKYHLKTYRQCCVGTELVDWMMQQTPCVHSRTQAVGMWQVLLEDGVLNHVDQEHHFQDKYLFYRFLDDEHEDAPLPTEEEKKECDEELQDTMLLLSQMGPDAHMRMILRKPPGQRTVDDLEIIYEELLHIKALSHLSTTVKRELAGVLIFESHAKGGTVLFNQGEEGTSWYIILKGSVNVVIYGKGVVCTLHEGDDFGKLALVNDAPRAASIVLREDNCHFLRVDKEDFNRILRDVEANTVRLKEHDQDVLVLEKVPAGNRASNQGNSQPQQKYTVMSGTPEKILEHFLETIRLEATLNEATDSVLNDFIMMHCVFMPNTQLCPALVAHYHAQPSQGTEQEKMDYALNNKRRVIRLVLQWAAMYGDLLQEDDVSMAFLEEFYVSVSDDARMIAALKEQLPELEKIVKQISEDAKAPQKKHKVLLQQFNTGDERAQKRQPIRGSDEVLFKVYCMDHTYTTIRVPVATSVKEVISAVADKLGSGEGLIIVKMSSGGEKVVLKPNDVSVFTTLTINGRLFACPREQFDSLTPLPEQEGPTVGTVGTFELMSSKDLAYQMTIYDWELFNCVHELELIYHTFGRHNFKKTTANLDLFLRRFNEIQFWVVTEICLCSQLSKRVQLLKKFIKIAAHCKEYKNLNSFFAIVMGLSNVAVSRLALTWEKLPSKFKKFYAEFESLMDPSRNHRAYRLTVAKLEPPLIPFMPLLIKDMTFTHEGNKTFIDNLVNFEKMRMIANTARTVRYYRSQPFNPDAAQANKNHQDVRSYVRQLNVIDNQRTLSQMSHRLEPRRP

As to `O=C(c1ccccc1[N+](=O)[O-])N1CCN(c2ccc(N3CCOCC3)nn2)CC1`, the Potency entry in test [1], in test [2], in test [3], in test [4], in test [5] and in test [6] was “inactive” each time.

With `C=CC(=C)CC(NC)c1ccccc1` (centres undefined), the Potency result in test [1], in test [2], in test [3], in test [5] and in test [6] was “inactive” in each case. The Potency in test [4] was 84.9 µM (active).

Take `CC1CCCCN1C(=O)COC(=O)c1cc([N+](=O)[O-])ccc1N1CCOCC1` (centres undefined): the Potency entry in test [1], in test [2], in test [3], in test [4], in test [5] and in test [6] was “inactive” throughout.

On to `CCOCCCn1c(=N)c(C(=O)NC(C)c2ccccc2)cc2c(=O)n3cccc(C)c3nc21` (centres undefined), for which the Potency result in test [1], in test [2], in test [3], in test [4], in test [5] and in test [6] was “inactive” throughout.

Regarding `O=C(O)c1cc(S(=O)(=O)Nc2cc(Cl)ccc2Oc2ccccc2)ccc1O`, the Potency in test [1] was 26.9 µM (active). For the same compound, the Potency entry in test [2], in test [3], in test [4], in test [5] and in test [6] was “inactive” throughout.

With `O/C=c1\ccc2cccc3nc(C(F)(F)F)nc1c23`, the Potency entry in test [1], in test [4] and in test [5] was “inactive” in each case. The Potency is 100 µM (active) in test [2], 100 µM (active) in test [3] and 39.8 µM (active) in test [6].

On to `C=CCOc1ccc(C(c2c(C(=O)O)[nH]c3ccccc23)c2c(C(=O)O)[nH]c3ccccc23)cc1`, for which, in test [1], the Potency is 33.8 µM (active). Besides, the Potency result in test [2], in test [3], in test [4], in test [5] and in test [6] was “inactive” throughout.

In the case of `COc1cc(SC)ccc1C(=O)N(Cc1ccccc1)c1ccccc1`, the Potency result in test [1], in test [2], in test [3], in test [5] and in test [6] was “inactive” each time. Further, in test [4], the Potency was 23.9 µM (active).

Turning to `CCCCNC(=O)c1ccc2nc(-c3ccco3)c(-c3ccco3)nc2c1`, in test [1], the Potency is 7.94 µM (active). The Potency result in test [2] and in test [4] was “inactive” in each case. The activation was 3.07% [at 17.1 µM, percent relative to cAMP agonist control] in test [3] and 11.8% [at 30.8 µM] in test [6]. For the same compound, in test [5], the activity change, negative = inhibition was -2.83% [at 30.8 µM].

In the case of `COc1ccccc1N1CC(C(=O)Nc2cc(C(F)(F)F)ccc2N2CCCC2)CC1=O` (centres undefined), the Potency entry in test [1], in test [2] and in test [4] was “inactive” throughout. The activation was 9.01% [at 17.1 µM, percent relative to cAMP agonist control] in test [3] and 9.96% [at 30.8 µM] in test [6]. The activity change, negative = inhibition in test [5] is -8.33% [at 30.8 µM].

On to `Cc1ccc(-n2nc3c(=O)n(CCCC(=O)NCc4ccccc4F)nc(C)c3c2C)cc1`, for which the Potency result in test [1], in test [2], in test [3], in test [4], in test [5] and in test [6] was “inactive” throughout.

Regarding `COc1ccc(NC(=O)Cn2cnc3sc(C)c(S(=O)(=O)N4CCOCC4)c3c2=O)c(OC)c1`, the Potency result in test [1], in test [2] and in test [4] was “inactive” in each case. In addition, the activation in test [3] is -0.644% [at 17.1 µM, percent relative to cAMP agonist control]; in test [6], 3.18% [at 30.8 µM]. The activity change, negative = inhibition in test [5] is -23.9% [at 30.8 µM].

With `C[C@@H](c1ccccc1)N1Cc2ccccc2Oc2cc(Br)ccc2S1(=O)=O`, the Potency entry in test [1], in test [2], in test [3], in test [5] and in test [6] was “inactive” throughout. In test [4], the Potency is 2.69 µM (active).

Consider `N#Cc1c(-c2ccccc2)nc(SCc2cccc(C(F)(F)F)c2)[nH]c1=O`, for which the Potency in test [1] was 26.9 µM (active); in test [4], 75.7 µM (active). The Potency result in test [2], in test [3], in test [5] and in test [6] was “inactive” in each case.

Consider `CC(=O)Oc1c(Sc2ccccc2[N+](=O)[O-])c(C)nn1C(C)(C)C`, for which the Potency in test [1] is 42.6 µM (active). Also, the Potency entry in test [2], in test [3], in test [4], in test [5] and in test [6] was “inactive” in each case.

`CCOc1cc(C2C3=C(CC(C)(C)CC3=O)N(CCOC)C3=C2C(=O)CC(C)(C)C3)ccc1O`: the Potency result in test [1], in test [2], in test [3], in test [4], in test [5] and in test [6] was “inactive” throughout.

As for `C[C@@H](NC(=O)C1(c2ccccc2)CCN(C(=O)OC(C)(C)C)CC1)C(=O)N[C@@H](C(=O)O)c1ccccc1`, the Potency in test [1] and in test [4] was 42.6 µM (active) throughout. Besides, the Potency result in test [2], in test [3], in test [5] and in test [6] was “inactive” each time.

On to `CCOC(=O)c1sc(NC(=O)c2ccncc2)nc1C`, for which the Potency result in test [1], in test [2], in test [3], in test [4], in test [5] and in test [6] was “inactive” each time.

With `C/C(=C\c1ccco1)CN1CCN(Cc2ccc(C)o2)C(CCO)C1` (centres undefined), the Potency result in test [1], in test [2], in test [3], in test [4], in test [5] and in test [6] was “inactive” in each case.
